Measurements: PubChem BioAssay (Tox21)
“And” between values parts separate entries of the source, which are not always exact repeats. Identical values can stand only once. Results filed as inconclusive are left out. Where a call stands in place of a potency, no number is given. Some compounds were tested as several samples or in several runs, with calls that do not always agree. The source made the active and inactive calls. Calls come from the whole dose curve; as a rule, active = well fitted inhibition curve with a large enough effect in the repeat runs; inconclusive = weak or mixed curves; inactive = no such curve, though single readings can be large or run the other way.

biological target: Cytochrome P450 2D6 (Homo sapiens) (UniProt P10635); assay: Cytochrome P450 Family 2 Subfamily D Member 6 (CYP2D6) small molecule antagonists: luciferase reporter qHTS assay (AID 1671196); conditions: P450-Glo CYP2D6 enzyme assay, luciferin luminescence, 1 h; series mostly up to 115 µM; activity change, negative = inhibition: at the top concentration; note: nearly all actives have a fitted effect of over 50% in size
Method in brief: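 P450-Glo format: CYP2D6 converts a proluciferin substrate to luciferin in an NADPH-driven reaction lasting 1 h at room temperature. Light output, proportional to CYP2D6 activity, reflects interference by test chemicals.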
Potency is the fitted concentration of half-maximal effect.

Chain of Cytochrome P450 2D6 (Homo sapiens) (P10635 whole entry, looked up): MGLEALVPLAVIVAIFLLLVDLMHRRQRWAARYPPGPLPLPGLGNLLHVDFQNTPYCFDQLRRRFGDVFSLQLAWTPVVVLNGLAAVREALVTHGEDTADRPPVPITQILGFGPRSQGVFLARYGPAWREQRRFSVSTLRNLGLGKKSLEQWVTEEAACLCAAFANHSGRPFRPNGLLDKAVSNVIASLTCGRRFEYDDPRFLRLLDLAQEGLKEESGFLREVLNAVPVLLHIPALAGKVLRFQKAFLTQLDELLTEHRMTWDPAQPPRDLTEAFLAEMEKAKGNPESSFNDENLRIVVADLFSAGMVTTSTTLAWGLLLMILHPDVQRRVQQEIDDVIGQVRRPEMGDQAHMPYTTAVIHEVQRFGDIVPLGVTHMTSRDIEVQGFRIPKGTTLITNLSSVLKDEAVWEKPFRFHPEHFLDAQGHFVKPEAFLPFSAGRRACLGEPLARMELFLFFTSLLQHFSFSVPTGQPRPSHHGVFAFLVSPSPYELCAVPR

**Q.** `O=C1CCCCC1` was tested. Which Potency did it give?
**A.** inactive

**Q.** For `OCC1CCCO1` (stereo unspecified), which Potency is on record?
**A.** inactive

**Q.** For `C=C1C2CCC(C2)C1(C)C` (stereo unspecified), which Potency is on record?
**A.** inactive

**Q.** With `CCC(C)C=O` (stereo unspecified) as the compound, how does the Potency read?
**A.** inactive

**Q.** With `CC(=O)Nc1ccc(C(=O)O)cc1` as the compound, how does the “activity change, negative = inhibition” value read?
**A.** 4.86% [at 53 µM] (inactive)

**Q.** `Oc1c(Cl)cc(Cl)c(Cl)c1Cl` was tested. Which Potency did it give?
**A.** inactive

**Q.** `Nc1c(S(=O)(=O)O)cc(Br)c2c1C(=O)c1ccccc1C2=O` was tested. Which “activity change, negative = inhibition” value did it give?
**A.** -22.4% [at 53 µM] (inactive)

**Q.** Which Potency does the source give for `CCCCNC(N)=O` here?
**A.** inactive

**Q.** `CCCCC/C=C\C/C=C\CCCCCCCC(=O)OC` was tested. Which Potency did it give?
**A.** 35.6 µM (active)

**Q.** Which Potency does the source give for `C=C(C#N)C(=O)OCC` here?
**A.** 44.7 µM (active)

**Q.** How did the Potency turn out when `CCOC(=O)/C=C\C(=O)OCC` was run?
**A.** inactive

**Q.** How did the Potency turn out when `OCCOCCOCCOCCO` was run?
**A.** inactive

**Q.** For `Cc1ccc(N)c(S(=O)(=O)O)c1`, which “activity change, negative = inhibition” value is on record?
**A.** -13.7% (inactive)

**Q.** For `CC1COc2ccccc2N1C(=O)C(Cl)Cl` (stereo unspecified), which Potency is on record?
**A.** 15.9 µM (active) and inactive

**Q.** With `COC(=O)Nc1nc2ccc(Sc3ccccc3)cc2[nH]1` as the compound, how does the Potency read?
**A.** inactive

**Q.** Which Potency does the source give for `CC1=CC[C@H]2C[C@@H]1C2(C)C` here?
**A.** inactive

**Q.** `CCOC(=O)C1OC1c1ccccc1` (stereo unspecified) was tested. Which Potency did it give?
**A.** inactive

**Q.** Which Potency does the source give for `OC[C@@H](O)[C@H](O)[C@H](O)[C@@H](O)CO` here?
**A.** inactive

**Q.** How did the Potency turn out when `COC(=O)c1ccc(C(=O)OC)cc1` was run?
**A.** inactive

**Q.** `COCC(C)O` (stereo unspecified) was tested. Which “activity change, negative = inhibition” value did it give?
**A.** -6.07% (inactive)

**Q.** For `c1ccc2ccccc2c1`, which “activity change, negative = inhibition” value is on record?
**A.** -3.66% (inactive)

**Q.** `C=C(C)C(=O)OCCCCCCCCCCCC` was tested. Which Potency did it give?
**A.** inactive

**Q.** With `CCc1ccc(O)cc1` as the compound, how does the Potency read?
**A.** inactive

**Q.** Which Potency does the source give for `CCCCCCCCCCCCN` here?
**A.** 16 µM (active) and 2.24 µM (active) and 8.09 µM (active)

**Q.** With `C=C(C)C(=O)OCCC[Si](OC)(OC)OC` as the compound, how does the Potency read?
**A.** 62.6 µM (active) and inactive

**Q.** How did the Potency turn out when `CC[Si](OC(C)=O)(OC(C)=O)OC(C)=O` was run?
**A.** 35.6 µM (active)
